Results as given in PubChem BioAssay (NCI).
The panel holds about 79,000 compounds, 15% with a hit somewhere; the sample as a whole holds those more often. Values without a mark were called inactive. The source made the active and inactive calls. Rule as the data show it: active = growth inhibition above about 70%; inactive = the rest.

Assays:
[1] = NCI Yeast Anticancer Drug Screen. Data for the rad52 strain (AID 147);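 also: 0% = growth of vehicle-treated control cultures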; conditions: S. cerevisiae rad52 mutant growth inhibition, active compounds read high
How it was run: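 Compounds are applied to a genetically defined yeast strain lacking normal DNA damage repair, and inhibition of growth is expressed relative to cultures given vehicle only.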

[2] = NCI Yeast Anticancer Drug Screen. Data for the wt1 strain (AID 149);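 also: 0% = growth of vehicle-treated wt1 cultures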; conditions: S. cerevisiae wt1 strain (SPY 50644) growth inhibition, active compounds read high
How it was run: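 Measured: growth of wt1 yeast under compound versus vehicle treatment, reported as inhibition.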

[3] = NCI Yeast Anticancer Drug Screen. Data for the rad50EPP+ strain (AID 151);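 also: 0% = growth of vehicle-treated control cultures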; conditions: S. cerevisiae rad50 mutant strain, active compounds read high
How it was run: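 Compounds were applied to the rad50EPP+ yeast strain, which bears a defined DNA repair alteration, and growth inhibition was determined relative to vehicle-treated cultures.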

[4] = NCI Yeast Anticancer Drug Screen. Data for the mgt1 strain (AID 153); conditions: S. cerevisiae mgt1 mutant growth inhibition, active compounds read high
How it was run: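 Strain: mgt1 yeast, one of a set carrying defined DNA damage repair or cell cycle control alterations. Compound-treated growth compared with vehicle.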

[5] = NCI Yeast Anticancer Drug Screen. Data for the rad50 strain (AID 155);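 also: 0% = growth of vehicle-only cultures of the same strain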; conditions: S. cerevisiae rad50 strain growth inhibition, active compounds read high
How it was run: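 Growth of the mutant yeast was measured after compound exposure and referenced to vehicle-treated cultures.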

[6] = NCI Yeast Anticancer Drug Screen. Data for the mec2-1 strain (AID 157); conditions: S. cerevisiae mec2-1 strain, active compounds read high
How it was run: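 Strain: mec2-1 (DNA repair/cell cycle alteration). Compound exposure, then growth measured; inhibition expressed relative to vehicle.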

[7] = NCI Yeast Anticancer Drug Screen. Data for the sgs1 mgt1 strain (AID 161);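 also: 0% = growth of cultures given vehicle only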; conditions: S. cerevisiae sgs1 mgt1 strain, active compounds read high
How it was run: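 Test agents were incubated with a DNA-repair-mutant yeast strain. Growth was then read and compared against vehicle-treated controls.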

[8] = NCI Yeast Anticancer Drug Screen. Data for the CLN2oe strain (AID 163);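 also: 0% = growth of vehicle-only control cultures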; conditions: S. cerevisiae CLN2oe strain, active compounds read high
How it was run: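 Growth of a genetically modified yeast strain is measured after compound exposure and compared with cultures given vehicle alone.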

[9] = NCI Yeast Anticancer Drug Screen. Data for the cln2 rad14 strain (AID 165);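 also: 0% = growth equal to vehicle treated cultures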; conditions: S. cerevisiae cln2 rad14 strain, active compounds read high
How it was run: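 Compounds are applied to the cln2 rad14 yeast strain, and growth is then compared with that of vehicle-treated cultures to give inhibition.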

[10] = NCI Yeast Anticancer Drug Screen. Data for the bub3 strain (AID 167); conditions: S. cerevisiae bub3 mutant strain, active compounds read high
How it was run: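 Whole-cell yeast assay. The mutant strain was incubated with compounds, and growth inhibition was determined by comparison with vehicle-treated cells.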

[11] = NCI Yeast Anticancer Drug Screen. Data for the wt2 strain (AID 169);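 also: 0% = growth of vehicle-treated yeast cultures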; conditions: S. cerevisiae wt2 strain growth inhibition, active compounds read high
How it was run: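 This strain belongs to a panel of yeast strains with defined genetic alterations in DNA damage repair or cell cycle control. Compounds are applied, and growth inhibition is measured against vehicle-treated cultures.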

[12] = NCI Yeast Anticancer Drug Screen. Data for the mlh1 strain (AID 171);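 also: 0% = growth of vehicle-treated control cultures of the same strain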; conditions: S. cerevisiae mlh1 strain growth inhibition, active compounds read high
How it was run: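 Growth of the mutant yeast strain after compound exposure, expressed as inhibition relative to vehicle-only controls.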

[13] = NCI Yeast Anticancer Drug Screen. Data for the sgs1 strain (AID 173);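 also: 0% = growth of vehicle-only control cultures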; conditions: S. cerevisiae sgs1 mutant, active compounds read high
How it was run: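 Growth of a yeast strain bearing a defined genetic alteration is measured after compound treatment. Inhibition is expressed relative to vehicle-only controls.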

[14] = NCI Yeast Anticancer Drug Screen. Data for the mlh1 rad18 strain (AID 175); conditions: S. cerevisiae mlh1 rad18 strain growth inhibition, active compounds read high
How it was run: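 Read-out is yeast growth inhibition, calculated against vehicle-only controls. The compound was applied to a strain engineered with DNA damage repair alterations.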

[15] = NCI Yeast Anticancer Drug Screen. Data for the rad18 strain (AID 177); conditions: S. cerevisiae rad18 mutant growth inhibition, active compounds read high
How it was run: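 Growth of the mutant yeast strain after compound exposure, normalised to vehicle-only cultures.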

[16] = at 5.0 µM (retest, dose inferred, filed as 0.5)
[17] = at 50.0 µM (retest, dose inferred, filed as 5.0)

Question: What does the source list for `O=C1c2cccnc2C(=O)C2C3C=CC(C3)C12` (stereo not drawn)?
Answer: growth inhibition ([1]; at 1.2 µM): 12%; growth inhibition ([1]; at 3.7 µM): 35%; growth inhibition ([1]; at 11.0 µM): 78% (active); growth inhibition ([1]; at 33.0 µM): 94% (active); growth inhibition ([1]; at 100.0 µM): 98% (active); growth inhibition ([2]; at 1.2 µM): 16%; growth inhibition ([2]; at 3.7 µM): 20%; growth inhibition ([2]; at 11.0 µM): 43%; growth inhibition ([2]; at 33.0 µM): 91% (active); growth inhibition ([2]; at 100.0 µM): 99% (active); growth inhibition ([3]; at 1.2 µM): 30%; growth inhibition ([3]; at 3.7 µM): 82% (active); growth inhibition ([3]; at 11.0 µM): 92% (active); growth inhibition ([3]; at 33.0 µM): 96% (active); growth inhibition ([3]; at 100.0 µM): 97% (active); growth inhibition ([4]; at 1.2 µM): 12%; growth inhibition ([4]; at 3.7 µM): 32%; growth inhibition ([4]; at 11.0 µM): 65%; growth inhibition ([4]; at 33.0 µM): 94% (active); growth inhibition ([4]; at 100.0 µM): 98% (active); growth inhibition ([5]; at 1.2 µM): 31%; growth inhibition ([5]; at 3.7 µM): 73% (active); growth inhibition [5, 16]: 29%; growth inhibition ([5]; at 11.0 µM): 91% (active); growth inhibition ([5]; at 33.0 µM): 97% (active); growth inhibition [5, 17]: 96% (active); growth inhibition ([5]; at 50.0 µM): 99.4% (active); growth inhibition ([5]; at 100.0 µM): 94% (active); growth inhibition ([6]; at 1.2 µM): 19%; growth inhibition ([6]; at 3.7 µM): 34%; growth inhibition [6, 16]: 37%; growth inhibition ([6]; at 11.0 µM): 87% (active); growth inhibition ([6]; at 33.0 µM): 98% (active); growth inhibition [6, 17]: 98% (active); growth inhibition ([6]; at 50.0 µM): 99.5% (active); growth inhibition ([6]; at 100.0 µM): 99% (active); growth inhibition [7, 16]: 56%; growth inhibition [7, 17]: 98% (active); growth inhibition ([7]; at 50.0 µM): 99.2% (active); growth inhibition ([8]; at 1.2 µM): 10%; growth inhibition ([8]; at 3.7 µM): 16%; growth inhibition ([8]; at 11.0 µM): 30%; growth inhibition ([8]; at 33.0 µM): 75% (active); growth inhibition ([8]; at 100.0 µM): 97% (active); growth inhibition [9, 16]: -31%; growth inhibition [9, 17]: 85% (active); growth inhibition ([9]; at 50.0 µM): 45.5%; growth inhibition ([10]; at 1.2 µM): 9%; growth inhibition ([10]; at 3.7 µM): 30%; growth inhibition [10, 16]: 57%; growth inhibition ([10]; at 11.0 µM): 72% (active); growth inhibition ([10]; at 33.0 µM): 95% (active); growth inhibition [10, 17]: 98% (active); growth inhibition ([10]; at 50.0 µM): 98.4% (active); growth inhibition ([10]; at 100.0 µM): 99% (active); growth inhibition ([11]; at 1.2 µM): 16%; growth inhibition ([11]; at 3.7 µM): 36%; growth inhibition ([11]; at 11.0 µM): 78% (active); growth inhibition ([11]; at 33.0 µM): 97% (active); growth inhibition ([11]; at 100.0 µM): 99% (active); growth inhibition ([12]; at 1.2 µM): 28%; growth inhibition ([12]; at 3.7 µM): 55%; growth inhibition ([12]; at 11.0 µM): 92% (active); growth inhibition ([12]; at 33.0 µM): 98% (active); growth inhibition ([12]; at 100.0 µM): 99% (active); growth inhibition ([13]; at 1.2 µM): 18%; growth inhibition ([13]; at 3.7 µM): 36%; growth inhibition ([13]; at 11.0 µM): 75% (active); growth inhibition ([13]; at 33.0 µM): 93% (active); growth inhibition ([13]; at 100.0 µM): 98% (active); growth inhibition [14, 16]: 72% (active); growth inhibition [14, 17]: 98% (active); growth inhibition ([14]; at 50.0 µM): 99.2% (active); growth inhibition ([15]; at 1.2 µM): 29%; growth inhibition ([15]; at 3.7 µM): 76% (active); growth inhibition ([15]; at 11.0 µM): 91% (active); growth inhibition ([15]; at 33.0 µM): 96% (active); growth inhibition ([15]; at 100.0 µM): 97% (active)
